From PubChem BioAssay
A3A deaminase: inhibitors of human APOBEC3A DNA deaminase | inhibition, % at 20 µM | AID 493011 | recombinant A3A, FAM/TAMRA ssDNA deamination fluorescence | 330,000 compounds, 0.41% hits;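 active means at least 40% inhibition at 20 µM here, with at most 30% in a related deaminase screen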;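 further: plate controls were A3A with DMSO for no effect and wells lacking A3A enzyme for full effect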
Target sequence (P31941 whole entry, looked up): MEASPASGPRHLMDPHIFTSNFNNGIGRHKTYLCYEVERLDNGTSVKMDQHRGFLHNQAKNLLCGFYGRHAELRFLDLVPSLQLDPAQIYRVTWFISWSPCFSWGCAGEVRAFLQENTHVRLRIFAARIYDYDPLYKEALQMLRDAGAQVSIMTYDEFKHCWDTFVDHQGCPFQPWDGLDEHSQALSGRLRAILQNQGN
APOBEC3G inh: APOBEC3G (human) deaminase inhibition | Q9HC16 | recombinant A3G, ssDNA deamination FAM/TAMRA fluorescence | inhibition, % at 20 µM | 330,000 compounds, 0.28% hits | AID 493012;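 active means inhibition of at least 40% at 20 µM, with no more than 30% in the related APOBEC3A deaminase screen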;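 further: plate controls were DMSO wells with A3G for no effect and wells lacking A3G enzyme for full effect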
ALR H2O2 inh: blocks human ALR sulfhydryl oxidase activity | purified ALR, DTT oxidation, H2O2 HRP-luminol luminescence | 290,000 compounds, 3.8% hits | P55789 | inhibition, % (test concentration not listed);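 active means mean replicate inhibition above about 79%, with every replicate also reaching it, limit read from the data; inconclusive means only one of the two criteria met; inactive means mean below limit and not every replicate reaching it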
Target sequence (P55789 whole entry, looked up): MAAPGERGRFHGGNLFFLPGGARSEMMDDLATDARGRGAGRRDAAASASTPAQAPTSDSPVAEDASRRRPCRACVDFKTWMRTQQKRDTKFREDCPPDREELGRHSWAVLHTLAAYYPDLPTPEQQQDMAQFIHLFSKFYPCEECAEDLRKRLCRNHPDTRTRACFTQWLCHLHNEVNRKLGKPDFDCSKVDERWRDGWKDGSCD
NRP1-CendR mod: NRP-1/CendR interaction modulation. O14786. FAM-RPARPAR peptide binding to NRP-1, fluorescence polarization. inhibition, % at 25 µM. 360,000 compounds, 0.85% hits. AID 602438;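 active means inhibition or corrected inhibition above about 18%, plus a signal ratio from 0.5 to 1.5, limit read from the data, passing the limit was not always enough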
M18AAP inhibitor: PfM18AAP enzyme inhibition; recombinant PfM18AAP, H-Glu-NHMec fluorogenic cleavage; inhibition, % at 7.35 µM; 290,000 compounds, 1.2% hits; AID 1822;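 active means inhibition above the campaign mean inhibition over all tested compounds plus 3 SD, cut at about 28% in these data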;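 further: 0% = plate median of test compound wells and 100% = 2 mM ZnCl2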
Yeast superoxide: lowers age-related superoxide in aged yeast cells | S. cerevisiae aged cells, superoxide DHE fluorescence; stronger effect = lower value | superoxide response (% of plate mean), % at 10 µM | 330,000 compounds, 0.18% hits | AID 2690;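 active means superoxide response under a set limit, about three screen SD below normal, cut at about 65% in these data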;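 further: yeast aged for seven days with compound at 30 °C before DHE staining; 100% = average MFI of all compound-treated wells on the plate with controls excluded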
Numbers without * were called inactive; ? = inconclusive; . = no result shown. Only some compounds are listed: those with a hit (about 5.2% of all), similar ones and a draw of the others.

SMILES | A3A deaminase | APOBEC3G inh | ALR H2O2 inh | NRP1-CendR mod | M18AAP inhibitor | Yeast superoxide
COC(=O)[C@@H](N)Cc1ccc(O)c(O)c1 | 0 | 2 | 98* | -2 | . | 110
CC(=O)c1cn(CC(=O)NCC2CCCO2)c2ccccc12 (stereo not drawn) | -5 | -8 | -2 | 20* | -1 | 101
CC(C)(C)n1cnc2cc(NC(=O)c3ccccc3)ccc21 | -4 | -1 | 65 | 23* | -3 | 101
Cc1cc(C)c(NC(=O)c2sc3nc4c(cc3c2N)C(=O)CC(C)(C)C4)c(C)c1 | 1 | 0 | -13 | 11 | 6 | 103
COc1cc(NC(=O)CSc2nc3[nH]c(=O)cc(O)c3s2)cc(OC)c1OC | -1 | -5 | 99* | -6 | . | 80
COc1cc(/C=C(\C#N)c2ccccn2)ccc1OCc1ccccc1Cl | . | . | 1 | 0 | 3 | 90
Cc1ccc2[nH]c3ccccc3c(=O)c2c1 | -6 | -5 | 1 | 4 | -6 | 80
COc1ccc(OC)c(NC(=O)NCCN2CCN(c3ccccc3)CC2)c1 | 3 | 3 | ? | 1 | -17 | 109
COC(=O)c1c(C)oc(C)c1S(=O)(=O)N(Cc1ccccc1)C(C)C | 1 | -8 | -1 | 4 | -1 | 109
O=C(NNc1c2ccccc2nc2ccccc12)c1ccccc1Cl | 4 | -6 | -6 | 6 | 11 | 95
CCC(C)(C)n1nnnc1C(c1ccc(F)cc1)N1CCN(C(=O)c2ccco2)CC1 (stereo not drawn) | 1 | -3 | . | 14 | 1 | 103
CCC(=O)N1CCN=C1SCc1cccc(C(F)(F)F)c1 | -5 | -5 | 99* | -5 | -5 | 101
CCOc1ccc(NS(=O)(=O)c2ccc(NS(=O)(=O)c3ccc(SC)cc3)cc2)cc1 | -2 | -8 | -7 | -1 | -2 | 140
O=C(NC1CCCC1)c1cc2nc(-c3ccco3)cc(C(F)(F)F)n2n1 | -4 | -14 | 88* | 0 | -4 | 112
CSc1ncc(C(=O)O)n1-c1ccc(F)cc1 | -3 | -3 | -2 | 0 | -4 | 86
CCOc1ccc(NC(=S)NC(=O)/C=C/c2ccco2)cc1 | -7 | -4 | 1 | -7 | -1 | 87
Cc1ccc(C(=O)NCC(=O)NC2CCCC2)cc1 | -3 | -10 | . | 3 | -15 | 114
NC(=O)C(c1ccc(Cl)cc1Cl)c1ncc(C(F)(F)F)cc1Cl (stereo not drawn) | -2 | -8 | -14 | 23* | -4 | 115
O=C(O)c1ccc(Nc2nc3c(s2)CCCC3)cc1 | 0 | -4 | 4 | 3 | 11 | 114
Cc1oc(-c2ccccc2Cl)nc1CS(=O)(=O)CC(=O)NCCN1CCOCC1 | -1 | 0 | 93* | -5 | -3 | 94
CCN(CC(N)=O)S(=O)(=O)c1ccc(F)cc1 | 2 | 1 | 0 | 10 | -14 | 87
CC(=O)N1CCN(Cc2nc(-c3cccc(Cl)c3)no2)CC1 | 4 | -4 | -2 | 0 | 0 | 80
CC1Cc2nc(SCC(=O)N3CCc4ccccc43)n(C)c(=O)c2S1 (stereo not drawn) | 1 | -2 | 98* | -22 | -2 | 93
CC(CNC(=O)c1ccco1)NC(=O)c1ccco1 (stereo not drawn) | 0 | -11 | 2 | 9 | 1 | 99
COc1ccc(OC)c(-c2nc(C(=O)NCCCN3CCOCC3)cc3c2[nH]c2ccccc23)c1 | -5 | -10 | -2 | -7 | 8 | 83
SMILES | A3A deaminase | APOBEC3G inh | ALR H2O2 inh | NRP1-CendR mod | M18AAP inhibitor | Yeast superoxide
O=C(Nc1c(C(=O)O)oc2ccc(Br)cc12)c1ccccc1 | -1 | -3 | 95* | -17 | 3 | 129
Nc1ccc2c(c1)COc1ccccc1O2 | -4 | -6 | 99* | -2 | 0 | 117
CCOC(=O)CSc1nc2ccc(Nc3nc(N4CCOCC4)nc(N4CCOCC4)n3)cc2s1 | 1 | 0 | 99* | -6 | -3 | 96
Cc1cc(S(=O)(=O)Nc2ccc(N3CCOCC3)cc2)ccc1Br | -4 | -12 | 75 | -2 | 5 | 102
COc1cccc2c3c(c(=O)[nH]c12)CCC(C)(C)O3 | -3 | -7 | 98* | -16 | -1 | 97
Cc1cccnc1NC(=O)c1csnn1 | -4 | -8 | -11 | 12 | 0 | 97
O=S(=O)(Nc1ccc(N2CCCCC2)cc1)c1ccccc1 | -3 | -4 | 61 | -7 | 19 | 95
C=CCNC(=O)CSc1nc2sc3c(c2c(=O)n1CCCOC)CCC3 | -3 | -1 | 81* | 1 | 8 | 96
CN(C)Cc1cc(C(F)(F)F)ccc1C(O)(c1ccccc1)c1ccccc1 | . | . | . | 21* | . | .
O=C(NNc1ccc(Cl)cc1)c1c(F)cccc1Cl | -4 | -7 | 13 | -3 | 31* | 84
Fc1ccccc1-c1n[nH]c(=S)n1C1CC1 | -4 | 33 | 67 | -5 | 20 | 100
c1ccc(-c2cn(CC3CCCCC3)nn2)cc1 | 2 | 2 | -2 | 4 | 3 | 104
CCn1c(SCc2nc3ccccc3s2)nnc1-c1ccccc1 | 4 | -3 | 94* | -26 | -10 | 91
CCC1(C)N=C(N)Nc2nc3cc(C)c(C)cc3n21 (stereo not drawn) | 3 | -3 | 99* | -3 | 0 | 64*
COc1ccc(Cl)cc1NC(=O)C1Cc2ccccc2CN1S(C)(=O)=O (stereo not drawn) | -1 | -3 | 1 | 4 | 28* | 108
Cc1c(N)cccc1[N+](=O)[O-] | 1 | 3 | 21 | 13 | . | 102
CCOc1ccc(NC2CCCCC2NS(=O)(=O)c2ccccc2)cc1 (stereo not drawn) | -6 | 0 | 92* | 15 | 0 | 91
Cc1nnc(SCC(=O)c2ccccc2)n1Cc1ccccc1 | 1 | -11 | 85* | -6 | -6 | 110
CCc1ccc(-c2nc(CS(=O)CC(=O)NCc3ccccc3)c(C)o2)cc1 (stereo not drawn) | -5 | -6 | 99* | -5 | -1 | 127
O=C(Nc1ccc(O)cc1)c1ccc2c(c1)C(=O)N(Cc1ccco1)C2=O | 12 | 4 | 100* | -11 | 3 | 109
CCN1CCN(c2ccc(S(=O)(=O)N3CCCCC3)cc2NC(=O)C(C)Oc2ccc(F)cc2)CC1 (stereo not drawn) | 78 | 33 | 1 | -8 | . | 84
Cc1ccc(CN2C(=O)N/C(=C/c3ccc(-c4ccc(C(=O)O)cc4)o3)C2=O)cc1 | 22 | 2 | 7 | -66 | -9 | 109
CCCn1nc2cc(C(=O)NCCc3ccc(C)cc3)ccc2c1OCC | 0 | -8 | 4 | 26* | -13 | 94
CC(C)C(=O)N1CCN(c2ccccc2N)CC1 | 9 | -3 | 99* | 17 | -8 | 99
c1ccc(-c2nc(C3CCCCC3)c3sccc3n2)cc1 | -4 | -10 | -5 | 28* | . | 105
CC1CN(S(=O)(=O)c2cc(C(=O)NC(C)c3cccnc3)ccc2Cl)CC(C)O1 (stereo not drawn) | -7 | -7 | -4 | 20* | . | 105
